# From PMC4336329 (PLoS ONE, 2015)
# Among all 310,000 compounds or so, about 14,000 (4.5%) showed an effect of 50% or more. The effect is printed as a negative number. This is one part of a sample in which strong results are shown more often than they occur.
# Biological target: human ether-à-go-go-related gene (hERG) potassium channel (human, UniProt Q12809)
# Assay: primary screen, population patch clamp on CHO cells stably expressing hERG; higher = less effect of the substance
# 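Also: peak tail current of the secondary pulse compared with the same well before compound.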
# human ether-à-go-go-related gene (hERG) potassium channel, sequence (Q12809 whole entry, looked up): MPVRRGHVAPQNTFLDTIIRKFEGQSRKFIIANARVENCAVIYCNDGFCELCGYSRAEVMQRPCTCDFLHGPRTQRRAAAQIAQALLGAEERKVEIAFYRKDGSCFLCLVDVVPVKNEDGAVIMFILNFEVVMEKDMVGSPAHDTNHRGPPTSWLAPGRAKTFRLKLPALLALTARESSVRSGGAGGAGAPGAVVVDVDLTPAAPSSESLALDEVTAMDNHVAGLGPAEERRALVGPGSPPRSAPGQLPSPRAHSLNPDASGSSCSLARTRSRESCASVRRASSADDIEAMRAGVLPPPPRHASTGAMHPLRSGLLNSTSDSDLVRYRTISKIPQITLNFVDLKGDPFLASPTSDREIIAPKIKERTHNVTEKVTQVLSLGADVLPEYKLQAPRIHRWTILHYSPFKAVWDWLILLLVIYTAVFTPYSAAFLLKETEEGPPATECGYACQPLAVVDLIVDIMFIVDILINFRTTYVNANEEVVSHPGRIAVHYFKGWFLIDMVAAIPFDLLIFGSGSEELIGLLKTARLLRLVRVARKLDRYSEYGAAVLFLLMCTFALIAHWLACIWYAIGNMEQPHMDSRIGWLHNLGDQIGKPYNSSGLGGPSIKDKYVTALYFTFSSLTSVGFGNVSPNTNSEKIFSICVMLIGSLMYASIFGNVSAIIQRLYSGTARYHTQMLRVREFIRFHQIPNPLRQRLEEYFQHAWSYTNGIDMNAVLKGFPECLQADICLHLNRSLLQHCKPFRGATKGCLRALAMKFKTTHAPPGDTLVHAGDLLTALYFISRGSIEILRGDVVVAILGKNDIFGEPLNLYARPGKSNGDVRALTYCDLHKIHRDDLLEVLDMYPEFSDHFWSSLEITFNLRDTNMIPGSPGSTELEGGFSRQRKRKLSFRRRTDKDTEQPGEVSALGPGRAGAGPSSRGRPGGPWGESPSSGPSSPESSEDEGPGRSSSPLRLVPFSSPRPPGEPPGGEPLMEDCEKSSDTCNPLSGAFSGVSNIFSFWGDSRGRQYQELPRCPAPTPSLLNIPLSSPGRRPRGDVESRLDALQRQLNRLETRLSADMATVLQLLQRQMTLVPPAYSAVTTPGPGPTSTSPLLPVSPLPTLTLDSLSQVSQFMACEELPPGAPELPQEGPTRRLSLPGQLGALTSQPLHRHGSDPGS
row,Structure (SMILES),"hERG current change (%, negative = inhibition) at 10uM"
1,O=C(NC1CCCC1)C(c1ccncc1)N(C(=O)c1csnn1)c1ccccc1 (stereo not drawn),15.1%
2,COc1ccc(S(=O)(=O)NNC(=O)c2csc(-n3nc(C)cc3C(F)(F)F)n2)cc1,19.9%
3,COc1ccccc1N(C)S(=O)(=O)c1ccc(C(=O)OC(C)C(=O)NCc2ccc3c(c2)OCO3)cc1 (stereo not drawn),-41.6%
4,COc1cccc(NC(=O)CCCN2C(=O)C3CC=CCC3C2=O)c1 (stereo not drawn),-2.79%
5,CN(C)c1ccnc(N(Cc2ccccc2)Cc2ccccc2)c1C#N.Cl,-6.74%
6,CN1CCN(Cc2nnc3n2-c2ccc(Cl)cc2C(c2ccccc2)=NC3)CC1.O=CO,-64.7%
7,Cc1cccc(OCCn2c(=O)sc3ccccc32)c1,-3.38%
8,COc1cccc(C(=O)Nc2cccc(-c3nnc(-c4ccco4)o3)c2)c1,-51.4%
9,Cc1ccc(CNC(=O)C2CCC(=O)N2Cc2ccccc2Cl)cc1 (stereo not drawn),2.52%
10,Cc1ccc(NS(=O)(=O)c2ccc(-c3coc(C)n3)cc2)c(C)c1,15.6%
11,Cc1nn(C)cc1CN(C)C(=O)c1ccc(OC2CCN(Cc3ccccn3)CC2)cc1,8.65%
12,O=C(CN1CCCCCC1)Nc1ccc(F)c(F)c1.O=C(O)C(=O)O,-22.4%
13,Cc1ccc(NC(=O)Cn2c(/C=C/c3ccccc3)nc3ccccc32)cc1C,-0.723%
14,CCn1c(SCC(=O)NCC(=O)Nc2ccc(F)cc2)nnc1-c1cccs1,-25.1%
15,O=C(O)c1ccc(/C=C/c2nc3ccccc3c(=O)[nH]2)cc1,17.5%
16,COc1cc(CNn2cnnc2)ccc1OCC(=O)NC(C)(C)C,1.29%
17,COc1ccc(CNC(=O)c2ccc(-c3ccccc3)cc2)cc1OC,0.777%
18,Cc1cc(NC(=O)COC(=O)C2CCCN2C(=O)c2cccs2)no1 (stereo not drawn),-4.36%
19,O=C(NC1CCCN(CCc2ccccc2)C1)C1CCCC1 (stereo not drawn),-36.7%
20,COc1cccc(CNS(=O)(=O)c2ccc(S(=O)(=O)N3CCCC3)cc2)c1,7.51%
21,COc1ccc(NC(=O)c2cccc(F)c2)cc1Cl,1.72%
22,CS(=O)(=O)N(CC(=O)N1CCCC1)c1ccc(OCc2ccccc2)cc1,-15.7%
23,CCc1c(C)sc(NC(=S)N2CCN(C(=O)C3CCCO3)CC2)c1C(=O)OC (stereo not drawn),-13%
24,O=C(NCCN1CCOCC1)c1cccc(S(=O)(=O)N(Cc2ccccc2)c2ccccc2)c1,-19.3%
